Hit rate of the full screen: of about 220,000 compounds, about 16,000 (7.3%) were called active. Inconclusive results (about 25%) are left out. Calls follow the shape of the dose curve; as a rule, active = well fitted inhibition curve with a large enough effect (not every such curve was filed as active); inconclusive = small, poorly fitted or top-dose-only effect, or another doubt; inactive = no such curve, though single readings can be large or run the other way. What follows is part of a selection rich in actives, with near analogues and random picks from the rest.
What follows are molecules tested against Aldehyde dehydrogenase 1A1 (Homo sapiens) (UniProt P00352) (assay: qHTS Assay for Inhibitors of Aldehyde Dehydrogenase 1 (ALDH1A1)). Conditions: Purified ALDH1A1, NADH fluorescence, propionaldehyde substrate; series mostly up to 75.3 µM; activity, negative = inhibition: at the top concentration.
Aldehyde dehydrogenase 1A1 (Homo sapiens), sequence (P00352 whole entry, looked up): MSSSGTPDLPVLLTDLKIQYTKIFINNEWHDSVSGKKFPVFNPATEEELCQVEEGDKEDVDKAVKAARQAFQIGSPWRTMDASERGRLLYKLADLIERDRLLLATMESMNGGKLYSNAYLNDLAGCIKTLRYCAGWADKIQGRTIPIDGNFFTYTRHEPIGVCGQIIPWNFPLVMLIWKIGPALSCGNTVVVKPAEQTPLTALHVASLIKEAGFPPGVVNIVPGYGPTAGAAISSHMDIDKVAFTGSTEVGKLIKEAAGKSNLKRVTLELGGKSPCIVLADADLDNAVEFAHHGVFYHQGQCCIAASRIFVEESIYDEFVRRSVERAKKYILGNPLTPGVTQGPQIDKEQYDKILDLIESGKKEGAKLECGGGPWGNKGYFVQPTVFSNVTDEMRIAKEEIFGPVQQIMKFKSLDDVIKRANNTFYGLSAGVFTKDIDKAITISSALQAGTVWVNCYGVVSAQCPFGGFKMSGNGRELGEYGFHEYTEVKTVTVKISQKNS

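For activity, negative = inhibition in this document: plate controls were no enzyme wells and a reference inhibitor.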
Potency is read from the fitted curve at half-maximal effect.

activity, negative = inhibition, inactive:
Cn1c(CCCOc2ccc(Cl)cc2Cl)n[nH]c1=S 9.75%
C/C(=N\NC(=O)OC(C)(C)C)c1ccc[nH]1 5.62%
COc1ccc(N2CCN(C(C)=C3C(=O)c4ccccc4C3=O)CC2)cc1 2.48%
C=CCOC(=O)c1ccccc1C(=O)OCC=C -5.89%
Cc1cc(C(=O)Nc2ccccc2N2CCOCC2)c2ccccc2n1 -2.76%
CCOC(=O)c1cc2ccccc2nc1C 5.37%
COc1cc(C2CC(=O)c3cnc(NC(C)=O)nc3C2)cc(OC)c1OC (centres undefined) -3.5%
Cc1cc(C)nc(N2CCC(C(=O)Nc3ccc4c(c3)OCCO4)CC2)n1 -1.55%
O=C(Cc1ccccc1)NNC1CC(=O)N(c2ccc(Br)cc2)C1=O (centres undefined) 3.95%
Cc1cccc(C)c1NC(=O)C1(N(C(=O)c2ccccn2)c2ccc(O)cc2)CCCCC1 4.63%
CCc1nc2ccccc2c(C(=O)OC2CCCCC2=O)c1C (centres undefined) 0.702%
CN(C)N(C)C(=O)C(O)(c1ccccc1)c1ccccc1 8.36%
CC(=O)c1ccc(NC(=O)C(C)NCc2ccc(Cl)cc2)cc1 (centres undefined) 1.47%
O=C(c1ccc(Cl)c(Cl)c1)N1CCCC1 2.43%
[O-][n+]1c2c(nn1-c1ccc(Cl)c(Cl)c1)-c1nonc1CC2 12.6%
Cc1nonc1NC(=O)CSc1nc2ccccc2cc1C#N 4.78%
Cn1c(=O)c2c(nc(NCCc3ccccc3)n2Cc2ccccc2)n(C)c1=O 4.03%
COC(=O)COc1ccc(C2NC(=O)NC(C)=C2C(=O)NCc2ccccc2)cc1OC (centres undefined) 19.6%
O=C(O)CCSc1nnc(-c2ccccc2)n1-c1ccccc1 13.6%
O=C(Nn1cnc2ccccc2c1=O)c1ccccc1 9.63%
O=C(CSc1nc(-c2ccco2)cc(C(F)(F)F)n1)NCc1cccs1 -0.0855%
Cc1nn(CC2CC2)c(=O)n1N(C)c1ncc(C(F)(F)F)cc1Cl 11.8%
NC(=S)N/N=C/c1ccc([N+](=O)[O-])cc1 -3.14%
CCN(C(=O)COC(=O)/C=C/c1nc2ccccc2s1)C1CCS(=O)(=O)C1 (centres undefined) -11.6%
O=C(C1CCCO1)N(c1ccc(F)cc1)C1C=CS(=O)(=O)C1 (centres undefined) 15.7%
O=C(c1cccc(F)c1)N1CCC(O)(c2cccnc2)CC1 -1.82%
CC(C)OC(=O)CN1CCN(c2ccc(Cl)cc2)CC1 -2.07%
O=C1C(Cl)=C(N2CCOCC2)C(=O)N1c1ccccc1 -8.32%
COCCn1c(=S)[nH]c2cc(C(=O)NCCc3ccc(OC)c(OC)c3)ccc2c1=O -4.54%
CN(CCc1ccccn1)C(=O)CCC1CCCN(Cc2ccccc2OC(F)F)C1 (centres undefined) 11.8%
O=C(NCc1ccc2c(c1)OCO2)c1sccc1Br -7.89%
Cc1ccsc1C1C(C#N)=C(N)OC2=C1C(=O)CC(C)C2 (centres undefined) 1.99%
CN(C)/C=C(/C(=O)c1ccccc1Cl)S(C)(=O)=O 10.3%
C/C=C(\C)C(=O)NCCN1C2=NC[C@H](Cc3ccc(O)cc3)N2C[C@@H]1Cc1ccc(OC)cc1 5.48%
COC(=O)C1=C(N)Oc2c(oc(CO)cc2=O)C1c1c(F)cccc1Cl (centres undefined) 4.29%
O=C(Nc1ccc(F)cc1)C1CCN(C(=O)c2ccc([N+](=O)[O-])cc2)CC1 0.407%
Cc1onc(-c2c(Cl)cccc2Cl)c1C(=O)NNC(=O)c1c(-c2c(Cl)cccc2Cl)noc1C 9.07%
CCCN(Cc1cc2cccc(C)c2[nH]c1=O)S(C)(=O)=O 12%
CC1(C)CC(=O)C(C=NCc2cccnc2)=C(O)C1 -3.28%
Cc1ccc(NC(=O)c2oc(=O)c3ccccc3c2-c2ccccc2)c(C)c1 -15.4%
COc1ccc(-c2nnc(SCC(=O)c3ccco3)n2-c2ccccc2)cc1 2.43%
CCNC(=O)CC1C(=O)N(c2ccc(F)cc2)C(=O)N1CCc1sccc1C (centres undefined) 0.541%
COc1ccc(CCNC(=O)CSc2nnc3ccc(-c4ccncc4)nn23)cc1 7.74%
CC(C)(C)n1nc2c(c1NC(=O)c1cc3ccccc3o1)CSC2 9.75%
O=C(CCc1ccccc1)NCc1cccnc1 3.47%
COc1ccc(-n2c(O)c(C=NCC(c3ccco3)N3CCCC3)c3ccccc3c2=O)cc1OC (centres undefined) -15%
Cc1ccccc1NC(=O)NC1(C(=O)N2CCCC2)CCCCC1 9.14%
C/C(=N\NC(=O)c1cccc(N2CCCC2=O)c1)c1ccc(N)cc1 -7.57%
CC1CC(C)(C)NC(=S)N1CCC(=O)N1CCN(Cc2ccccc2)CC1 (centres undefined) 1.21%
CCOC(=O)C1CCc2nc3ccccc3c(=O)n21 (centres undefined) 12.2%
O=C(COc1ccc(Br)cc1F)NC1CCN(Cc2ccccc2)CC1 6.09%
Fc1ccc(-c2csc(-c3ccc(C4SCCS4)cc3)n2)cc1F -10.1%
CN(NC(=O)C1CC(=O)N(c2ccccc2)C1)C1=NS(=O)(=O)c2ccccc21 (centres undefined) 21.9%
S=C(NCCCc1cnc[nH]1)NCCCN(Cc1ccc(Cl)c(Cl)c1)c1ccc(Br)cn1 16.4%
O=C(c1ccc(F)cc1)N1CCCC(c2nc(-c3cccs3)no2)C1 (centres undefined) -8.32%
COc1ccccc1-c1noc(CSc2nc(C)cc(=O)[nH]2)n1 3.99%
CCC1CCCCN1S(=O)(=O)Cc1ccccc1Cl (centres undefined) -1.74%
CSc1ccccc1NC(=O)Cc1ccc(Br)cc1 5.36%
COc1ccccc1NC(=O)C1=C(C)Nc2nnnn2C1c1cccc(Br)c1 (centres undefined) -5.9%
O=C(Nc1ccccc1C(=O)N1CCOCC1)c1ccc(Cl)cc1 5.03%
O=c1c2ccccc2c(-c2ccccc2)nn1-c1ccccn1 8.22%
Cc1ccc(S(=O)(=O)Nc2nc(N)n(-c3ccccc3)n2)cc1 -1.7%
COc1cc(NC(=O)COC(=O)c2cnc(C)cn2)c(C)cc1[N+](=O)[O-] -4.73%
Cc1ccc(C(=O)c2c(NC(=O)c3ccncc3)sc3c2CCCC3)cc1 5.45%
Cc1c(C=O)c2ccccc2n1CC(=O)O 2.12%
CCN1C(=O)N[C@@H](c2ccccc2)[C@H](C(C)=O)[C@H]1C 7.43% [at 13.5 µM]
O=C(CCCN1C(=O)CCC1=O)Nc1ccc(Cl)c(C(F)(F)F)c1 -6.6%
CC(C)(C)NC(=O)NC(=O)COC(=O)C1(C)CC1(Cl)Cl (centres undefined) 10.1%
C[C@H]1Cc2c(-c3ccccc3)nc3c(c2CO1)CN(C(=O)C1CC1)CC3 8.3% [at 13.5 µM]
Cc1ccc(C(=O)O)cc1N1C(=O)CCCC1=O 14%
O=c1[nH]c(N2CCN(Cc3ccc4c(c3)OCO4)CC2)nc2c1CCCC2 -5.99%
CCN1CCN(C(=O)CN(C)S(=O)(=O)c2ccc3ccccc3c2)CC1 -8.69%
c1ccc(CN2CCC(N=C3NN=C(c4ccc5c(c4)OCCO5)CS3)CC2)cc1 -9.87%
NC(=O)c1ccccc1N(Cc1ccccc1)S(=O)(=O)c1ccccc1 3.35%
CC(CCc1ccccc1)NC(=O)c1ccc(Br)o1 (centres undefined) -52.6%
CCCn1c(=O)c2ccccc2n2c(SCC(=O)/C(C#N)=C(\C)N)nnc12 1.09%
COc1ccc(S(=O)(=O)N(C)C)cc1NC(=O)CSc1ncccn1 -2.21%
CC1CC(C)CN(CCC(=O)Nc2ccc3c(c2)CCC3)C1 (centres undefined) -9.83%
CCc1ccc(NC(=O)C(=O)N/N=C(\C)CC(=O)NCCOC)cc1 -6.85%
COc1cc(C)c(Cl)cc1S(=O)(=O)n1ccnc1 3.9%
CCOC(=O)C1(Cc2cccc(OC)c2)CCN(C(C)COC)CC1 (centres undefined) -9.4%
OCCNCc1cccc(OCc2ccccc2Cl)c1 6.58%
Cc1cccc(C)c1NC(=O)C1(C)c2cccc[n+]2CC(=O)N1Cc1cccs1 (centres undefined) 15.2%
CCOC(=O)C1=C(CC)Nc2ccccc2N=C1N 10.9%
CCNC(=S)NNC(=O)c1ccc2ncccc2c1 -2.18%
O=C(O)CC1S/C(=N\N=C/c2ccccc2O)N(c2ccc(O)cc2)C1=O (centres undefined) -16.7%
Nc1c(C(=O)NCc2ccccc2)nnn1Cc1cccc(Cl)c1 14.8%
O=C(COc1ccc([N+](=O)[O-])cc1Cl)Nn1cnnc1 -6.39%
COCCC(=O)Nc1ccc2c(c1)CN(C(=O)CCOC)CC2 -1.97%

Potency, active:
CN1CCN(CCCCOc2ccccc2-c2ccccc2)CC1 10 µM
CC(C)(C)C1C/C(=C/c2ccco2)C(=O)/C(=C/c2ccco2)C1 (centres undefined) 7.94 µM
S=c1[nH]nc2c3c4c(sc3ncn12)CCCC4 25.1 µM
CCS(=O)(=O)C1=NSC2=NC(=O)/C(=C\c3cc(C)n(-c4cccc(OC)c4)c3C)C(=N)N21 20 µM
CC(=O)c1ccc(OCCN2CCOCC2)cc1 25.1 µM
C=CCN(CC=C)S(=O)(=O)c1ccc(C(=O)Nc2sc3c(c2C(N)=O)CCCCC3)cc1 3.16 µM
NC(=O)CC[C@@H]1NC(=O)[C@H](CO)NC(=O)c2cc([N+](=O)[O-])cc(I)c2NCC[C@@H](C(N)=O)NC1=O 12.6 µM
O=C(CN1C(=O)COc2ccccc21)Nc1ccc(F)cc1 22.4 µM
COC(=O)c1c(NC(=O)CN2C(=O)NC(CCc3ccccc3)C2=O)sc2c1CCCCC2 (centres undefined) 20 µM
Cc1cc(O)ccc1-c1cnc2ccccc2n1 28.2 µM
CCN(CC)c1ccc2c(Nc3ccccc3)c(C=O)c(=O)oc2c1 1.58 µM
CCC1(CC)Cc2ccccc2-c2nc3ccccc3c(=O)n21 15.8 µM
Cc1nc(C)c(C(=O)Nc2cccc(C)c2C)o1 17.8 µM
COc1cc(/C=N/Nc2ccc(C)cc2)cc(Br)c1O 25.1 µM
COc1ccc(S(=O)(=O)N/N=C\c2ccc(OC)c(COc3ccc(C)cc3[N+](=O)[O-])c2)cc1 14.1 µM
CNC(=O)c1c(NC(NC(=O)c2ccco2)C(=O)c2ccc(Cl)cc2)sc2c1CCCC2 (centres undefined) 14.1 µM
CCN(CC)c1ccc2oc(=O)c(C)nc2c1 1 µM
COc1ccc(NS(=O)(=O)c2cc(NC(=O)C3CCCCC3)ccc2N2CCOCC2)cc1 2.51 µM
CCOC(=O)CN(C)Cc1c[nH]c2ccccc12 22.4 µM
Cc1ccc(/C=C/C(=O)Nc2cc(S(=O)(=O)N3CCCCCC3)ccc2OCC(F)(F)F)o1 28.2 µM

From PubChem BioAssay AID1030 (National Center for Advancing Translational Sciences (NCATS), 2008)
